PLK1 PBD block: PLK1 (human) polo-box domain binding inhibition. actives 2.8% (n = 360,000). Plk1 PBD binding of FITC phosphopeptide, fluorescence polarization. AID 720504. Potency, µM, inactives show max response, negative = inhibition, hits mostly inhibitors. P53350; also: series mostly up to about 57 µM; % is scaled to controls: 0 for no effect and ±100 for the full control effect; nearly all actives have a fitted effect of over 65% in size
TDP1 inh: TDP1 (human) enzyme inhibition. Q9NUW8. AID 485290. recombinant TDP1, AlphaScreen DNA substrate cleavage. actives 0.28% (n = 350,000). Potency, µM (series often up to 130 µM), inactives show at the highest dose activity change, negative = inhibition, usual class: inhibitors; also: % is scaled to controls: 0 for no effect and ±100 for the full control effect; nearly all actives have a fitted effect of over 40% in size
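Steps: enzyme plus compound, 15 min RT; add biotin/phosphotyrosine-FITC oligonucleotide (15 nM final), react 5 min; add donor/acceptor beads (10 ug/ml final), 10 min; read AlphaScreen. Tdp1 at 1 nM final.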
VDR inh: inhibitors of human vitamin D receptor | P11473 | VDR-SRC2-3 peptide fluorescence polarization, 2 h | Potency, µM, inactives show max response, negative = inhibition, actives largely listed as inhibitors | actives 0.93% (n = 400,000) | AID 504847; also: % is scaled to controls: 0 for no effect and ±100 for the full control effect
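Signal is fluorescence polarization, reporting how far test compounds block the interaction of VDR with the SRC2-3 coregulator peptide after a 2 h room-temperature incubation.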
Tb PFK block: blocks T. brucei phosphofructokinase; T. brucei PFK, ADP-Glo luminescence; actives 0.17% (n = 330,000); O15648; Potency, µM (series often up to 57.5 µM), for inactives: at the highest dose activity, negative = inhibition, most hits filed as inhibitors; AID 485367;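 also: 0% = uninhibited 1x PFK enzyme wells and -100% = no-enzyme wells; nearly all actives have a fitted effect of over 60% in size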
Target sequence (O15648 whole entry, looked up): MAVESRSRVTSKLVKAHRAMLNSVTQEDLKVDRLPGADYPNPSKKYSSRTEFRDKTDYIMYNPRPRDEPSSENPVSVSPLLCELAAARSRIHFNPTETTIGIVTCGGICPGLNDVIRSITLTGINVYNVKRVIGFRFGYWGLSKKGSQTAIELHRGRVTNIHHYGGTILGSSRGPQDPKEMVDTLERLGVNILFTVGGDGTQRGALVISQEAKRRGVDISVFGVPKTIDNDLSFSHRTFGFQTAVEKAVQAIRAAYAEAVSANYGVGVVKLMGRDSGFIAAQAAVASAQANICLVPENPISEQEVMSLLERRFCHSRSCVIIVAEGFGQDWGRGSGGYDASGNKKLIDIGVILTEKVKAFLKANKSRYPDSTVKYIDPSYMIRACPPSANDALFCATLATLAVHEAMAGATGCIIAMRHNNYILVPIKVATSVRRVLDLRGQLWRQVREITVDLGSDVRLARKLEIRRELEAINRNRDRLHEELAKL
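ADP-Glo luminescence quantified ADP after 45 min at room temperature, with 1.25 nM T. brucei PFK, 0.1 mM ATP and 0.5 mM fructose-6-phosphate in pH 8.0 TEA buffer. qHTS titrations up to 57 µM; curves classified by quality.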
ASM inhibitor: inhibitors of human secretory acid sphingomyelinase. placental ASM, HMU-PC fluorogenic substrate, 60 min. actives 0.006% (n = 340,000). Potency, µM (top dose mostly 57.5 µM), without a hit: at the top dose activity change, negative = inhibition, actives largely listed as inhibitors. P17405. AID 504937
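Fluorogenic HMU-PC substrate (9 uM final) is turned over by placental ASM in 60 min at 37 C after a 10 min compound preincubation. Reaction ended by alkaline stop (pH 10), with fluorescence read at 386/447 nm.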
Pin1 inh: blocks the human prolyl isomerase Pin1; actives 0.009% (n = 390,000); Pin1 FP peptide displacement, HiFluor488, 10 min; AID 504891; Potency, µM (doses to about 115 µM), for the others: top-dose activity, negative = inhibition, usual class: inhibitors; active = well fitted inhibition curve with a large enough effect in the polarisation, with a control signal flat, not every such curve was filed as active; inconclusive = small, poorly fitted or top-dose-only effect, or effect the other way, or a change in a side signal; inactive = no such curve, though single readings can be large or run the other way; the % refers to the polarisation; also: % is scaled to controls: 0 for no effect and ±100 for the full control effect
Target sequence (Q13526 whole entry, looked up): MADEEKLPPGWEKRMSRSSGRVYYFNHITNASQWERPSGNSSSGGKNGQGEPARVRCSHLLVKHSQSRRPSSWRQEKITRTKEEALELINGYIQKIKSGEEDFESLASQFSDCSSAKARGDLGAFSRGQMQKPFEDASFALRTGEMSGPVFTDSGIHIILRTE
* marks the source's active call; other numbers are inactive results; i = inactive; u = inconclusive; x = no result given; [ ] = dose if it differs, or a comment. Sampled rows, rich in hits. Any-hit rate of the full collection: about 3.1%. Unless noted, calls follow the shape of the dose curve; as a rule, active = well fitted curve in the direction sought with a large enough effect; inconclusive = small, poorly fitted or top-dose-only effect, or another doubt; inactive = no such curve, though single readings can be large; an effect the other way counts as inactive or inconclusive. Potency is read from the fitted curve at half-maximal effect.

SMILES	PLK1 PBD block	TDP1 inh	VDR inh	Tb PFK block	ASM inhibitor	Pin1 inh
CC/C(O)=C1\C(=O)CCCC1=NCCc1c(C)[nH]c2ccc(C)cc12	29.9µM*	-1.3%	u	3.9%	0.1%	-14.3%
COc1ccc(C(=O)N2CCN(c3cccc(Cl)c3)CC2)cc1	-7.5%	1.2%	-18.4%	-14.3%	0.4%	7.1%
COc1ccc(C2c3c(oc4ccccc4c3=O)C(=O)N2Cc2ccncc2)cc1 (stereo unspecified)	x	2.0%	x	1.0%	x	x
O=[N+]([O-])c1cc(Br)c(O)c(/C=N/Nc2nnnn2-c2cccc3ccccc23)c1	13.4µM*	11.8%	u	3.2%	30.6%	-19.2%
CCCCCCCNC(=O)c1cc(-c2ccncc2)nc2ccccc12	-9.5%	x	3.0%	-13.7%	-3.4%	1.8%
NC(CSC(c1ccccc1)(c1ccccc1)c1cccc2ccccc12)C(=O)O (stereo unspecified)	26.7µM*	x	u	x	-7.1%	u
O=C(O)CN1C(=O)/C(=C\c2cc(Br)ccc2OCc2ccccc2Cl)SC1=S	16.8µM*	x	u	-22.1%	-8.9%	x
CC1c2ccccc2CN1CC1=NCCN1 (stereo unspecified)	x	7.3%	-4.5%	x	x	x
O=C(CCCCn1c(=O)c2ccccc2n(Cc2cccc(F)c2)c1=O)NCc1ccc2c(c1)OCO2	x	2.7%	40.5%	x	x	-1.4%
COc1cc(C(c2nnnn2C2CCCC2)N2CCc3ccccc3C2)ccc1O (stereo unspecified)	21.2µM*	2.1%	-0.5%	3.6%	1.2%	-0.9%
CC(C)(C)OC(=O)N[C@@H](Cc1ccccc1)c1nnc(S(=O)(=O)Cc2cccc(F)c2)o1	5.97µM*	-4.8%	11.2µM*	-2.0%	-3.7%	-3.4%
CN(C(=S)NC(=O)C1(C)CC1(Cl)Cl)c1ccccc1 (stereo unspecified)	-1.7%	2.2%	1.2%	-4.6%	5.8%	-1.4%
CC1Cc2cc(/C(O)=C3/C(=O)C(=O)N(CC4CCCO4)C3c3ccco3)ccc2O1 (stereo unspecified)	29.9µM*	x	-11.8%	-11.6%	-0.7%	0.4%
O=C(c1ccco1)N1CCN(Cc2nnnn2CC2CCCO2)CC1 (stereo unspecified)	11.9µM*	1.2%	u	-4.1%	2.3%	5.2%
COc1ccccc1C1CN(c2ccccc2)N=C1c1cccs1 (stereo unspecified)	3.1%	7.94µM*	-6.5%	-6.3%	i	u
C=CCCn1c(Cl)c(C#N)sc1=O	x	7.4%	u	x	x	9.3%
CSC1=NCCN1C(=O)c1ccc(S(=O)(=O)N(C)C)cc1	26.7µM*	2.0%	-20.6%	1.6%	0.2%	1.1%
O=[N+]([O-])c1ccc(-n2nnnc2-c2ccccc2)cc1	10.6µM*	-2.6%	22.4µM*	-7.1%	2.3%	1.3%
CCCN(C(=O)COC(=O)c1nc2nccc(C)n2n1)C1CCS(=O)(=O)C1 (stereo unspecified)	23.8µM*	x	u	x	-1.7%	u
CCOc1ccc(N2C(=O)C(CC(=O)Nc3ccc(F)cc3)N(Cc3ccccn3)C2=S)cc1 (stereo unspecified)	-5.4%	-1.2%	-19.9%	-1.2%	-8.3%	1.6%
CCc1ccc(CNc2ncc(-c3cccc(OC)c3)n2C)cc1	x	1.9%	-5.7%	x	x	5.0%
CCN(CC)C(=S)SCC(=O)c1ccc(F)cc1	29.9µM*	0.0%	3.3%	3.3%	0.2%	-5.3%
CC(C)c1ccc(OCC(=O)NCc2n[nH]c(=O)c3ccccc23)cc1	0.0%	39.8µM*	13.5%	-3.8%	-4.1%	8.4%
CCN(CC)N=Nc1[nH]nc2nc(C)cc(C)c12	8.44µM*	7.6%	-15.6%	1.2%	-0.3%	1.1%
CCOC(=O)C(NC(=O)c1cccc(Cl)c1)(Nc1sc2c(c1C(N)=O)CCC2)C(F)(F)F (stereo unspecified)	26.7µM*	0.0%	-17.5%	6.3%	-0.7%	21.1%
SMILES	PLK1 PBD block	TDP1 inh	VDR inh	Tb PFK block	ASM inhibitor	Pin1 inh
O=C(Nc1cc(Cl)ccc1Cl)c1cc(S(=O)(=O)N2CCCc3ccccc32)ccc1F	x	5.2%	2.0%	x	x	16.0%
CCC(=O)N1c2ccc(S(=O)(=O)CCC(=O)NCc3ccc(OC)cc3)cc2CC1C (stereo unspecified)	x	2.3%	u	x	x	-1.2%
Cc1ccc(Cn2c(=O)n(-c3cc(C)cc(C)c3)c(=O)c3oc4ccccc4c32)cc1	x	0.0%	11.8%	x	x	23.3%
CC(C)Cn1nnnc1S(=O)(=O)Cc1cccc(C#N)c1	x	4.4%	7.9%	x	x	x
CN(Cc1nccs1)c1ncnc2ccc(-c3ccc4c(c3)OCO4)cc12	x	2.1%	x	x	x	-0.8%
CCOc1ccc(NC(=O)CN2C(=O)CC(C)Sc3ccccc32)cc1 (stereo unspecified)	x	-1.0%	2.1%	x	x	7.7%
Cc1ccc(S(=O)(=O)CCC(=O)N2CCN(c3ccc([N+](=O)[O-])cc3)CC2)cc1	-12.2%	4.6%	25.1µM*	1.8%	-0.6%	-9.3%
CC1=NN(c2ccc(C)c(C)c2)C(=O)C1C(c1cccc(O)c1)C1C(=O)N(c2ccc(C)c(C)c2)N=C1C (stereo unspecified)	8.44µM*	8.0%	u	-11.1%	u	2.5%
CCOC(=O)c1ccc(Cn2c(-c3ccccc3)nnc2-c2ccccc2)o1	23.8µM*	3.1%	-16.2%	u	-7.4%	5.2%
CC(C)OC(=O)c1c(N)sc2c1CCCC2	23.8µM*	x	u	x	-5.8%	2.3%
Cn1c(-c2ccccc2)nc2cnccc21	23.8µM*	0.0%	u	-2.3%	0.1%	-1.4%
O=C(OCC1OC(OC(=O)c2cc(O)c(O)c(OC(=O)c3cc(O)c(O)c(O)c3)c2)[C@@H](OC(=O)c2cc(O)c(O)c(OC(=O)c3cc(O)c(O)c(O)c3)c2)C(OC(=O)c2cc(O)c(O)c(OC(=O)c3cc(O)c(O)c(O)c3)c2)C1OC(=O)c1cc(O)c(O)c(OC(=O)c2cc(O)c(O)c(O)c2)c1)c1cc(O)c(O)c(OC(=O)c2cc(O)c(O)c(O)c2)c1 (stereo partly specified)	x	23.7%[56.1 µM]	12.6µM*	x	x	x
CNC(=O)c1cc(Cl)c(OC)c(OC)c1	26.7µM*	0.6%	-31.7%	-2.7%	2.8%	0.8%
CCOC(=O)c1ccc(N2CSC3=C(C#N)C(c4ccc(OC)cc4OC)CC(=O)N3C2)cc1 (stereo unspecified)	-11.0%	7.8%	-16.0%	-18.5%	-4.1%	9.2%
O=C(CCN1C(=O)C2C3CC(C(Br)C3Br)C2C1=O)OCC(=O)c1ccccc1 (stereo unspecified)	26.7µM*	0.0%	u	-0.2%	-0.1%	-0.3%
Cc1cc(Nc2ccc(Cl)cc2)nc(N)n1	-0.7%	5.3%	-10.2%	4.6%	-0.2%	-13.9%
CN1CCN(c2ccc(-c3cc(O)c4ncccc4c3)cc2)CC1	x	x	x	-0.1%	x	x
O=C(c1ccco1)N1CCN(C(=O)c2cc(-c3ccncc3)nc3ccc(Br)cc23)CC1	-11.0%	x	5.6%	x	1.3%	u
